Sampled rows, rich in hits. Any-hit rate of the full collection: about 12%.
HP1b chromo inh = inhibitors of HP1-beta chromodomain binding to methylated histone tails; P83916; AlphaScreen HP1-beta / biotin-H3K9me3 peptide binding; Potency, µM (series often up to 114 µM), actives largely listed as inhibitors; 390,000 tested, 0.56% active; AID 540317; note: nearly all actives have a fitted effect of over 70% in size
Target sequence (P83916 whole entry, looked up): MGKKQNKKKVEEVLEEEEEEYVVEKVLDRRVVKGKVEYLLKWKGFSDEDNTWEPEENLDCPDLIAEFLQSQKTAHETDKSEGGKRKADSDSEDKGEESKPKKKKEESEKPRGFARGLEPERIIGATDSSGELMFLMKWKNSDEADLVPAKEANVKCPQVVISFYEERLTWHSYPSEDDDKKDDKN
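Compound inhibition of the preformed complex between 50 nM HP1-beta and 50 nM biotinylated H3K9me3 peptide was read by AlphaScreen. Buffer was PBS pH 7.4 with 0.01% Tween-20. Incubations ran 30 min at room temperature, with 10 ug/mL donor/acceptor beads.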
Sfp PPTase inh = Sfp phosphopantetheinyl transferase inhibition | Potency, µM, actives largely listed as inhibitors | 310,000 tested, 3.5% active | Biochemical Sfp PPTase activity, qHTS | AID 1490 | Q9F4F7;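 note: the enzyme is Sfp with the accession as filed and its product quenches rhodamine fluorescence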
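Reaction rates are the 30-min fluorescence difference (ex 525, em 598 nm) in wells containing 15 nM Sfp, 5 uM rhodamine-CoA and 12.5 uM BHQ-2-YbbR at pH 7.6 with 10 mM MgCl2.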
G9a block = G9a (human) methyltransferase inhibition | Q96KQ7 | G9a H3K9 monomethylation, AlphaScreen, 2 h | Potency, µM (titrated, usually from 102 µM), actives largely listed as inhibitors | 350,000 tested, 8.8% active | AID 504332; note: nearly all actives have a fitted effect of over 75% in size
Target sequence (Q96KQ7 913-1193 limits assumed): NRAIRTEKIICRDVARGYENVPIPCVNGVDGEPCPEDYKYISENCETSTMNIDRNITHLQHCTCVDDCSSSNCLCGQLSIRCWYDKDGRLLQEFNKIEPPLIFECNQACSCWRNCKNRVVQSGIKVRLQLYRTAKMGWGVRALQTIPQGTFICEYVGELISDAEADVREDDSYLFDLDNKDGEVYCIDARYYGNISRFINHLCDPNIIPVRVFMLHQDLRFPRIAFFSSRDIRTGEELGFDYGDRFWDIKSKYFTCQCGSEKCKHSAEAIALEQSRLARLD
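G9a (20 nM) preincubated 15 min RT with compounds, then 500 nM biotinylated H3K9 peptide and 20 uM SAM added; 2 h RT reaction. Monomethyl-H3K9 product detected by AlphaScreen with anti-H3K9me1 antibody, streptavidin donor and anti-rabbit IgG acceptor beads.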
JMJD2A Tudor = inhibitors of human JMJD2A Tudor domain; O75164; Potency, µM (top dose mostly 114 µM), actives largely listed as inhibitors; 390,000 tested, 4.4% active; AlphaScreen JMJD2A-Tudor / H3K4me3 peptide binding; note: nearly all actives have a fitted effect of over 50% in size
BAZ2B inh = BAZ2B (human) inhibition. Potency, µM (titrated, usually from 114 µM), usual class: inhibitors. AlphaScreen BAZ2B-H3K14Ac peptide displacement. 360,000 tested, 4.4% active. Q9UIF8; note: nearly all actives have a fitted effect of over 60% in size
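Inhibition is scored as reduced AlphaScreen emission. The BAZ2B/b-H3(5-23)K14Ac complex (50 nM each) in PBS pH 7.4, 0.01% Tween-20 meets compound (up to 110 uM) for 30 min at RT before bead addition.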
A number is an active result; [ ] = another dose, or the depositor's remark. Calls come from the whole dose curve; as a rule, active = well fitted curve in the direction sought with a large enough effect; inconclusive = small, poorly fitted or top-dose-only effect, or another doubt; inactive = no such curve, though single readings can be large; an effect the other way counts as inactive or inconclusive.

`COC(=O)C(O)C1C(C)(C)C(OC(C)=O)C2CC3=C4CC(=O)OC(c5ccoc5)[C@]4(C)CCC3[C@@]1(C)C2=O` (some centres undefined) gave Sfp PPTase inh inactive and G9a block inactive[2.33 µM].
C/C=C/C=C\C(=O)Nc1cccc(C2=NOC3(C2)C[C@H](C(N)=O)N(C(=O)/C=C/C)C3)c1 (some centres undefined) was read as HP1b chromo inh inconclusive, Sfp PPTase inh 22.4µM, G9a block inconclusive, JMJD2A Tudor 79.4µM and BAZ2B inh inactive.
For Cc1[nH]c2ccccc2c1Cc1nnc(SCC(N)=O)o1 the results were HP1b chromo inh inactive, Sfp PPTase inh inactive, G9a block inactive, JMJD2A Tudor inactive and BAZ2B inh inactive.
Screening COc1ccc(NC(=O)NCCCN2CCC(Cc3ccccc3)CC2)cc1 returned HP1b chromo inh inactive, Sfp PPTase inh inactive, JMJD2A Tudor inactive and BAZ2B inh inactive.
Screening COc1cc(OC)cc(C(=O)N2CCC(N3CCN(c4ccccc4OC)CC3)CC2)c1 returned HP1b chromo inh inconclusive, Sfp PPTase inh inactive, G9a block 7.9µM, JMJD2A Tudor 1.1µM and BAZ2B inh 50µM.
COC(=O)[C@]1(C)CCC[C@@]2(C)C3CC[C@@]4(C)C[C@]3(CCC21)CC(=O)N4Cc1ccc(OC)cc1 (some centres undefined) was read as HP1b chromo inh inactive, G9a block inactive[0.501 µM], JMJD2A Tudor inactive and BAZ2B inh inactive.
Screening CCc1nnc(NC(=O)c2ccccc2NC(=O)C2CCN(C(=O)c3ccco3)CC2)s1 returned HP1b chromo inh inactive and JMJD2A Tudor inactive.
Cc1ccc(C)c(NNC(=O)C(=O)NNc2cc(C)ccc2C)c1 was read as HP1b chromo inh inactive, Sfp PPTase inh inactive, G9a block 28µM, JMJD2A Tudor inconclusive and BAZ2B inh inactive.
Screening C=CCNC(=S)N1CCN(c2ncc3c(=O)c(C(=O)O)cn(CC)c3n2)CC1 returned HP1b chromo inh inactive, Sfp PPTase inh inactive, JMJD2A Tudor 50µM and BAZ2B inh inactive.
For CN1CCN(CC(=O)c2ccccc2F)CC1 the results were HP1b chromo inh inconclusive, Sfp PPTase inh 56.2µM, G9a block 4.47µM, JMJD2A Tudor 6.31µM and BAZ2B inh 22.4µM.
For O=c1c2ccccc2[nH]c(=S)n1Cc1cccnc1 the results were HP1b chromo inh inactive, Sfp PPTase inh inactive, G9a block inactive, JMJD2A Tudor 28µM and BAZ2B inh inactive.
Screening COc1ccc(CNc2ncc(-c3ccccc3)n2C)c2ccccc12 returned HP1b chromo inh inconclusive, Sfp PPTase inh inactive, JMJD2A Tudor 17.8µM and BAZ2B inh 50.1µM.
`Cc1ccc(NC(=O)c2sc3nc(CCl)[nH]c(=O)c3c2C)c(C)c1` gave HP1b chromo inh inactive, Sfp PPTase inh inactive, G9a block 35.5µM, JMJD2A Tudor inactive and BAZ2B inh inactive.
Screening CCN1CCN(c2cc(=O)n(Cc3ccc(F)cc3)c(=O)[nH]2)CC1 returned HP1b chromo inh inactive, Sfp PPTase inh inactive, G9a block inconclusive and JMJD2A Tudor inactive.
Screening COCCSc1ccccc1C(=O)Nc1ccc2c(c1)OCCO2 returned HP1b chromo inh inactive, Sfp PPTase inh inactive, G9a block 3.5µM, JMJD2A Tudor inactive and BAZ2B inh inactive.
Cc1ccc(SCC(=O)Nc2oc(C)c3c(C)n[nH]c(=O)c23)cc1C was read as HP1b chromo inh inactive, G9a block inactive[12.7 µM], JMJD2A Tudor inactive and BAZ2B inh inactive.
For O=C(Nc1nccs1)C1CC=CCC1C(=O)OCC(F)(F)C(F)F (centres undefined) the results were HP1b chromo inh inactive, G9a block inactive[12.7 µM], JMJD2A Tudor inactive and BAZ2B inh inactive.
Screening COc1ccc2nc(/C=N/NC(=O)CCCCCNC(=O)OC(C)(C)C)ccc2c1 returned HP1b chromo inh inactive, Sfp PPTase inh inactive, G9a block inconclusive, JMJD2A Tudor inactive and BAZ2B inh inactive.
O=C(NC(=S)Nn1cnnc1)c1ccccc1Br was read as HP1b chromo inh inconclusive, Sfp PPTase inh 25µM, G9a block inactive, JMJD2A Tudor inactive and BAZ2B inh inactive.
CCN(C(=O)CSc1nnc(-c2ccc(C)cc2)n1N)c1c(N)n(Cc2ccccc2)c(=O)[nH]c1=O was read as HP1b chromo inh inactive, G9a block inconclusive, JMJD2A Tudor inactive and BAZ2B inh inactive.
`COc1ccc(CCn2c3c(c(=O)[nH]c2=O)C(NC(=O)c2ccccc2)(C(F)(F)F)C(=O)N3)cc1OC` (centres undefined) gave HP1b chromo inh inactive, G9a block inactive, JMJD2A Tudor inactive and BAZ2B inh inactive.
`O=C(COC(=O)c1ccccn1)c1cccc(Br)c1` gave HP1b chromo inh inactive, Sfp PPTase inh inactive, JMJD2A Tudor 12.6µM and BAZ2B inh 17.8µM.
`CCOc1cc(C(=S)N2CCOCC2)ccc1OC(=O)c1ccc(C)cc1` gave HP1b chromo inh inactive, Sfp PPTase inh inactive, G9a block 44.7µM, JMJD2A Tudor inconclusive and BAZ2B inh inactive.
Nc1nc(=S)c2ncn([C@@H]3O[C@H](CO)[C@@H](O)[C@H]3O)c2[nH]1 was read as HP1b chromo inh inconclusive, G9a block 1.8µM, JMJD2A Tudor 5µM and BAZ2B inh inconclusive.
`Cc1cc(=O)[nH]c(NN=Cc2c(Cl)cccc2Cl)n1` gave HP1b chromo inh inactive and JMJD2A Tudor inactive.
For O=C(COC(=O)CCN1C(=O)/C(=C\C=C\c2ccccc2)SC1=S)Nc1cc(F)ccc1F the results were HP1b chromo inh inconclusive, Sfp PPTase inh inactive, G9a block inconclusive, JMJD2A Tudor 40µM and BAZ2B inh 20µM.
Screening COc1cc(OC)c(N(C)S(=O)(=O)c2cccc(C(=O)OCC(=O)N(C)Cc3ccccc3)c2)cc1Cl returned HP1b chromo inh inactive and JMJD2A Tudor inactive.
Cc1ccc2cc(CN(Cc3ccc4c(c3)OCO4)Cc3nnnn3Cc3ccco3)c(=O)[nH]c2c1 was read as HP1b chromo inh inactive, Sfp PPTase inh 25µM, G9a block inconclusive, JMJD2A Tudor inactive and BAZ2B inh inconclusive.
For CCN1/C(=C/C(C)=O)Sc2ccc(OC)cc21 the results were HP1b chromo inh inactive, Sfp PPTase inh inactive, G9a block inconclusive, JMJD2A Tudor inactive and BAZ2B inh inconclusive.
`Cc1oc(-c2ccccc2F)nc1CS(=O)(=O)CC(=O)NCCc1ccc(Cl)cc1` gave HP1b chromo inh inactive, G9a block inactive, JMJD2A Tudor inactive and BAZ2B inh inactive.
For COCc1nnc(NC(=O)c2ccccc2[N+](=O)[O-])s1 the results were HP1b chromo inh inactive, Sfp PPTase inh inactive, G9a block 20µM, JMJD2A Tudor inactive and BAZ2B inh inactive.
`O=C(Nc1ccc(N2CCCC2)c(Cl)c1)c1cccnc1` gave HP1b chromo inh inactive, Sfp PPTase inh inactive, G9a block 8.91µM, JMJD2A Tudor inactive and BAZ2B inh inactive.
Screening Cc1ccc2[nH]c(=O)c(CN(Cc3ccccc3)Cc3nnnn3Cc3ccco3)cc2c1 returned HP1b chromo inh inactive and JMJD2A Tudor inactive.

Screening results deposited in PubChem by National Center for Advancing Translational Sciences (NCATS).
